Measurements: PubChem BioAssay (Tox21)
Inconclusive results are not listed. A number with no mark means an inactive call. The call rests on the fitted dose curve; in most records, active means well fitted cell-killing curve with a large enough effect in the repeat runs; inconclusive means weak or mixed curves, or effect the other way; inactive means no such curve, though single readings can be large or run the other way.

Test: qHTS assay to identify small molecule antagonists of the peroxisome proliferator-activated receptor gamma (PPARg) signaling pathway - cell viability counter screen (AID 743194); further: nearly all actives have a fitted effect of over 55% in size
Conditions: PPARg-bla HEK293H viability, CellTiter-Glo luminescence, 17 h; Potency: co-treated with 50 nM rosiglitazone; series mostly up to 62.6 µM; activity change, negative = cytotoxicity: at the top concentration
From the text: U.S. Tox21 Program National Center for Advancing Translational Sciences [NCATS] NIH Chemical Genomics Center [NCGC] U.S. Environmental Protection Agency [EPA] National Institutes of Environmental Health Sciences [NIEHS] National Toxicology Program [NTP] U.S. Food and Drug Administration [FDA] Tox21 Assay Overview: The peroxisome proliferator-activated receptors (PPARs) are lipid-activated transcription factors of the nuclear receptor superfamily with three distinct subtypes namely PPAR alpha, PPAR delta (also called PPAR beta) and PPAR gamma (PPARg). All these subtypes heterodimerize with Retinoid X receptor (RXR) and these heterodimers regulate transcription of various genes. PPAR-gamma receptor (glitazone receptor) is involved in the regulation of glucose and lipid metabolism. To identify the compounds that activate PPAR-gamma signaling, GeneBLAzer PPAR gamma UAS-bla HEK293H cell line (Invitrogen, Carlsbad, CA, USA) containing a beta-lactamase reporter gene under the control of an Upstream Activator Sequence (UAS) was used to screen the Tox21 compound library. The cytotoxicity of the Tox21 compound library against the PPARg-bla cell line was tested in parallel by measuring the cell viability using CellTiter-Glo assay in the same wells.
Tox21 Assay Protocol Summary: PPARg-bla cells were dispensed at 3000 cells/5uL/well in 1536-well black wall/clear bottom plates using a Multidrop Combi (Thermo Fisher Scientific, Waltham, MA) dispenser. After the assay plates were incubated at 37 C and 5% CO2 for 5 h, 23 nL of compounds dissolved in DMSO, positive controls or DMSO only was transferred to the assay plate by a Pintool station (Kalypsys, San Diego, CA), followed by addition of 1ul Rosiglitazone (50 nM, final concentration in the wells). The assay plates were incubated at 37 C for 17 h, and then 1 uL of LiveBLAzerTM B/G FRET substrate was added using a Bioraptr Flying Reagent Dispenser (FRD) workstation (Beckman Coulter, Indianapolis, IN, USA). The assay plates were incubated at room temperature for 1 h and fluorescence intensity was measured by an Envision plate reader (PerkinElmer, Shelton, CT). For cell viability readout that measures cytotoxicity, 4 ul/well of CellTiter-Glo reagent was added into the assay plates using a Flying Reagent Dispenser. After 30 min incubation at room temperature, the luminescence intensity in the plates was measured using a ViewLux plate reader (PerkinElmer).
On the % scale 0 is the no-effect control and ±100 the full control effect.

| SMILES | activity change, negative = cytotoxicity |
| --- | --- |
| O=[N+]([O-])c1cccc2cccnc12 | -9.06% [at 81.1 µM, co-treated with 50 nM rosiglitazone] |
| COc1cc(OC)nc(NC(=O)NS(=O)(=O)c2ncccc2C(=O)N(C)C)n1 | 2.87% |
| CCOP(=S)(OCC)Oc1ncn(-c2ccccc2)n1 | 0.139% |
| COC(=O)COc1ccc(Cl)cc1Cl | 1.15% |
| Nc1ccccc1Cl | 1.6% |
| CC(=O)CC(c1ccc(Cl)cc1)c1c(O)c2ccccc2oc1=O (stereo not given) | 5.08% [at 81.1 µM, co-treated with 50 nM rosiglitazone] |
| CCN(CC)CCOC(=O)C(C)(c1ccccc1)c1ccccc1 | -3.52% |
| CN1CCN(C(=O)O[C@H]2c3nccnc3C(=O)N2c2ccc(Cl)cn2)CC1 | -8.08% [at 62.6 µM] |
| C=CCC1=C(C)[C@@H](OC(=O)[C@@H]2[C@@H](C=C(C)C)C2(C)C)CC1=O | -31.3% |
| CN(C)CCc1ccc(O)cc1 | 0.793% |
| N#CC(O)c1ccccc1 (stereo not given) | 1.57% |
| COc1cc(OC)nc(Sc2cccc(Cl)c2C(=O)O)n1 | 28.9% |
| Cc1nc(N)nc(N)n1 | -2.46% [at 81.1 µM, co-treated with 50 nM rosiglitazone] |
| CC1(C)CON(Cc2ccccc2Cl)C1=O | 19.4% |
| OC(c1ccccc1)(c1ccccc1)C1CCNCC1 | 1.67% [at 62.6 µM] |
| CC(Oc1ccc(Oc2ncc(C(F)(F)F)cc2Cl)cc1)C(=O)O (stereo not given) | -12.1% |
| CCS(=O)(=O)CCSP(=O)(OC)OC | 6.92% |
| OCCBr | 11.9% |
| CCOC(=O)C(c1c(O)c2ccccc2oc1=O)c1c(O)c2ccccc2oc1=O | 11.9% |
| CN1CCC(N(Cc2ccccc2)c2ccccc2)CC1 | -21.7% |

| SMILES | activity change, negative = cytotoxicity |
| --- | --- |
| ClCC(Cl)(Cl)Cl | 0.606% [at 81.1 µM, co-treated with 50 nM rosiglitazone] |
| O=C(CCN1CC1)OCC(CO)(COC(=O)CCN1CC1)COC(=O)CCN1CC1 | -1.36% |
| N#CC(CCc1ccc(Cl)cc1)(Cn1cncn1)c1ccccc1 (stereo not given) | -8.2% |
| CCOP(=S)(OCC)Oc1nc(Cl)n(C(C)C)n1 | -3.85% |
| Fc1cc(Br)ccc1CBr | -0.271% |
| Cc1nnc2n1-c1sc(CCC(=O)N3CCOCC3)cc1C(c1ccccc1Cl)=NC2 | -11.8% [at 62.6 µM] |
| CNC(=O)Oc1ccccc1C1OCCO1 | 25.4% |
| CNC(=O)Oc1c(C(C)(C)C)cc(C)cc1C(C)(C)C | -23.9% |
| c1ccc(N2CCNCC2)cc1 | 6.16% [at 62.6 µM] |
| CC(C)NCC(O)c1ccc(N)c(C#N)c1 (stereo not given) | 8.7% |
| COc1cccc(C(=O)NN(C(=O)c2cc(C)cc(C)c2)C(C)(C)C)c1C | 6.04% |
| CC(C)COP(=O)(OCC(C)C)OCC(C)C | -21.8% |
| C=CC1CC=CCC1 (stereo not given) | -0.195% |
| C1CCC(C2CCCCC2)CC1 | 6.05% |
| COP(=S)(OC)Oc1c(Cl)cc(C)cc1Cl | -28.1% |
| COc1cc(OC)nc(Oc2cccc(Oc3nc(OC)cc(OC)n3)c2C(=O)O)n1 | -1.45% |
| COC(=O)c1ccccc1S(=O)(=O)NC(=O)Nc1nc(C)cc(C)n1 | 2.86% |
| COc1cc(OC)nc(NC(=O)NS(=O)(=O)c2ncccc2OCC(F)(F)F)n1 | 15.5% |
| O=[N+]([O-])c1cc(Cl)c(Cl)c(Cl)c1 | 19.8% |
| NC(=O)c1cc([N+](=O)[O-])cc([N+](=O)[O-])c1 | 6.62% |
